Assay results taken from PMC7862700, “An all-to-all approach to the identification of sequence-specific readers for epigenetic DNA modifications on cytosine”.

Experiments:
Assay in all cases: DAPPL (digital affinity profiling via proximity ligation, sequencing); 10 mM Tris-HCl pH 7.5, 50 mM NaCl, 1 mM DTT, 4% glycerol, room temperature, 30 min; GST-TFs on glutathione beads, 16-mer random dsDNA library, 0.1% formaldehyde crosslink after washing; high values mean tight binding
HSF1 = HSF1 (Homo sapiens, UniProt Q00613 1-529); details: protein: recombinant; tags: N-terminal GST; chain copies: 3; dsDNA, one strand shown
Summary of the method: (§1)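 Sequencing on an Illumina NextSeq500 followed washing, crosslinking with 0.1% formaldehyde, proximity ligation (BsaI/T4 ligase, 1 h, 37 °C) and PCR amplification of pools that had been incubated for 30 min at room temperature with 200 nmole of a random double-stranded 16-mer DNA library in Tris/NaCl/DTT/glycerol buffer. Each pool held DNA-barcoded human transcription factors, expressed in yeast as GST fusions and captured on glutathione beads, plus a tag-only sample. Binding signal is a hexamer's read frequency for a factor divided by its frequency in the tag-only sample.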

CRX = CRX (Homo sapiens, UniProt O43186 1-299); details: protein: recombinant; tags: N-terminal GST; dsDNA, one strand shown
Summary of the method: as §1

ETV3L = biological target: T1, ETV3L (Homo sapiens, UniProt Q6ZN32 1-361); details: protein: recombinant; tags: N-terminal GST; dsDNA, one strand shown
T1 sequence: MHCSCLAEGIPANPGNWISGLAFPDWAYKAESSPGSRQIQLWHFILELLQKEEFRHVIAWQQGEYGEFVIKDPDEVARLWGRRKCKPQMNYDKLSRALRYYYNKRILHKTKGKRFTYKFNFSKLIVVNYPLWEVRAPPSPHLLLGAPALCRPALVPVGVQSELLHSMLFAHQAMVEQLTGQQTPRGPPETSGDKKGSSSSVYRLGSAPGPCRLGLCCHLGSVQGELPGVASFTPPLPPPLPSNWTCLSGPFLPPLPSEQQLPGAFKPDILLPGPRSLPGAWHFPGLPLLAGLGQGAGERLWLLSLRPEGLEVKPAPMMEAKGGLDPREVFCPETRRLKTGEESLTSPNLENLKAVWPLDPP
Summary of the method: as §1

SPDEF = biological target: T2, SPDEF (Homo sapiens, UniProt O95238 1-335); details: protein: recombinant; tags: N-terminal GST; dsDNA, one strand shown
T2 sequence: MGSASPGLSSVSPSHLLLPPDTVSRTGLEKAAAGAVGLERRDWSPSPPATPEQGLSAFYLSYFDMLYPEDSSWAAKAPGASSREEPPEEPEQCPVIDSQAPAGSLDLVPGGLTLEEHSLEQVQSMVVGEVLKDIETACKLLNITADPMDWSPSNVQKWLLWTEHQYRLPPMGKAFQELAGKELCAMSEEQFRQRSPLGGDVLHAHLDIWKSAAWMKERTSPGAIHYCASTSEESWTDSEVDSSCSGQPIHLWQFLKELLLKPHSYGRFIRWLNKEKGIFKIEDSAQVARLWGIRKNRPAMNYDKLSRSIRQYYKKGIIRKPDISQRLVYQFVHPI
Summary of the method: as §1

ELF1 = ELF1 (Homo sapiens, UniProt P32519 1-619); details: protein: recombinant; tags: N-terminal GST; dsDNA, one strand shown
Summary of the method: as §1

ELK3 = biological target: T3, ELK3 (Homo sapiens, UniProt P41970 1-407); details: protein: recombinant; tags: N-terminal GST; dsDNA, one strand shown
T3 sequence: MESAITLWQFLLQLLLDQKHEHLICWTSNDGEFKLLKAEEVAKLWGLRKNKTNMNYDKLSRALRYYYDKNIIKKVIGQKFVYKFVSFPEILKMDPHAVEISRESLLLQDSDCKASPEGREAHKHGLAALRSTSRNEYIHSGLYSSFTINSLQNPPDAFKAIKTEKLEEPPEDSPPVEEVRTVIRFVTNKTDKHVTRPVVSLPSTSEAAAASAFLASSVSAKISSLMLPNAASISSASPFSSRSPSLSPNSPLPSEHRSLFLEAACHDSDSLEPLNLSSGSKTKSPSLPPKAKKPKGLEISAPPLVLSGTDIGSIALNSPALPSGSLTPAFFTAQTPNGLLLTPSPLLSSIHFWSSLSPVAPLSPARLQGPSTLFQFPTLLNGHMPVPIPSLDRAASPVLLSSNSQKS
Summary of the method: as §1

ETV1 = ETV1 (Homo sapiens, UniProt P50549 1-477); details: protein: recombinant; tags: N-terminal GST; dsDNA, one strand shown
Summary of the method: as §1

SPIB = SPIB (Homo sapiens, UniProt Q01892 1-262); details: protein: recombinant; tags: N-terminal GST; dsDNA, one strand shown
Summary of the method: as §1

SPIC = biological target: T4, SPIC (Homo sapiens, UniProt Q8N5J4 1-248); details: protein: recombinant; tags: N-terminal GST; dsDNA, one strand shown
T4 sequence: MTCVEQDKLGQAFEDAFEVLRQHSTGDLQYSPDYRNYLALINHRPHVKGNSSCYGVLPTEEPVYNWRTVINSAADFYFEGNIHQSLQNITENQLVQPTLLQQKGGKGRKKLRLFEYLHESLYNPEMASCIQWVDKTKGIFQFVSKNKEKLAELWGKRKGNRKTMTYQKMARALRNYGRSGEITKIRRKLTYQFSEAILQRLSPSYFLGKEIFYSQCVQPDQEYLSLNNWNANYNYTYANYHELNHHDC
Summary of the method: as §1

ELK1 = biological target: T5, ELK1 (Homo sapiens, UniProt P19419 1-428); details: protein: recombinant; tags: N-terminal GST; dsDNA, one strand shown
T5 sequence: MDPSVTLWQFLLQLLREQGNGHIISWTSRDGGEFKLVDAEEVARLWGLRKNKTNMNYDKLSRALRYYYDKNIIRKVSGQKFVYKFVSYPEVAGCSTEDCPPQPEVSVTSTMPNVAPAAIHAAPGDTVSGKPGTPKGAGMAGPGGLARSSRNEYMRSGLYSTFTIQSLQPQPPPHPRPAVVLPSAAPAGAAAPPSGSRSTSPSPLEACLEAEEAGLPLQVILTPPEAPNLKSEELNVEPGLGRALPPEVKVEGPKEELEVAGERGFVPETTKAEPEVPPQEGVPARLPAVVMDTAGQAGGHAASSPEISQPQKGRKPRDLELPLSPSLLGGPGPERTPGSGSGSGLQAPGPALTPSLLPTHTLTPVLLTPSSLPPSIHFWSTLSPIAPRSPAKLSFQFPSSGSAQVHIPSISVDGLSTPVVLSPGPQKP
Summary of the method: as §1

GABPA = biological target: T6, GABPA (Homo sapiens, UniProt Q06546 1-454); details: protein: recombinant; tags: N-terminal GST; dsDNA, one strand shown
T6 sequence: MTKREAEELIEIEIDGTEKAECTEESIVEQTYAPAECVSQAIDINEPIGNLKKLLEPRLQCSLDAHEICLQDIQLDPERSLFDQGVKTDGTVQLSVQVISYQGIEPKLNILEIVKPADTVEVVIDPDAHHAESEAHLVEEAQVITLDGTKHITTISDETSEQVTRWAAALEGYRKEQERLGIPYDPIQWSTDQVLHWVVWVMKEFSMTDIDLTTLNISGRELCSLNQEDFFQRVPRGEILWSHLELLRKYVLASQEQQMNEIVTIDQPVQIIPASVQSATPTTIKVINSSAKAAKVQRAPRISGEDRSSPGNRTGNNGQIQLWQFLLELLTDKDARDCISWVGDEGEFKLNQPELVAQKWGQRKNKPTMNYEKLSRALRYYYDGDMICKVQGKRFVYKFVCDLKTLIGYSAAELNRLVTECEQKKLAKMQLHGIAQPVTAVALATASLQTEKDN
Summary of the method: as §1

EHF = biological target: T7, EHF (Homo sapiens, UniProt Q9NZC4 1-300); details: protein: recombinant; tags: N-terminal GST; dsDNA, one strand shown
T7 sequence: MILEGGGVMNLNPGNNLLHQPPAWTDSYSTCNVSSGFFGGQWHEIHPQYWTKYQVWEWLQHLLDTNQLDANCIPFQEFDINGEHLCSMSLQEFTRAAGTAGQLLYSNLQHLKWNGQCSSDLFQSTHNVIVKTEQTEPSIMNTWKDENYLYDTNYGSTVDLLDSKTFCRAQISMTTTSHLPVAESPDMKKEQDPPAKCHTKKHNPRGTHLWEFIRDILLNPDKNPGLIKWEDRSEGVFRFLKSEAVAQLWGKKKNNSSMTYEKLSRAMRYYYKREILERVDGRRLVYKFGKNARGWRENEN
Summary of the method: as §1

FEV = biological target: T8, FEV (Homo sapiens, UniProt Q99581 1-238); details: protein: recombinant; tags: N-terminal GST; dsDNA, one strand shown
T8 sequence: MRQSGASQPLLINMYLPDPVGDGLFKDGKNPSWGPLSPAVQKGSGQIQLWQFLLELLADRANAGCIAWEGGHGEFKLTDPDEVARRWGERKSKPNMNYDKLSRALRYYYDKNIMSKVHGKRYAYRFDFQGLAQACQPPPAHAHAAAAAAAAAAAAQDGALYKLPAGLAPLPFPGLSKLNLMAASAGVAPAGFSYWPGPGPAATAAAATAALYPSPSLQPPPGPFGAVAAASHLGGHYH
Summary of the method: as §1

ELF4 = ELF4 (Homo sapiens, UniProt Q99607 1-663); details: protein: recombinant; tags: N-terminal GST; dsDNA, one strand shown
Summary of the method: as §1

ELK4 = biological target: T9, ELK4 (Homo sapiens, UniProt P28324-2 1-405); details: protein: recombinant; tags: N-terminal GST; dsDNA, one strand shown
T9 sequence: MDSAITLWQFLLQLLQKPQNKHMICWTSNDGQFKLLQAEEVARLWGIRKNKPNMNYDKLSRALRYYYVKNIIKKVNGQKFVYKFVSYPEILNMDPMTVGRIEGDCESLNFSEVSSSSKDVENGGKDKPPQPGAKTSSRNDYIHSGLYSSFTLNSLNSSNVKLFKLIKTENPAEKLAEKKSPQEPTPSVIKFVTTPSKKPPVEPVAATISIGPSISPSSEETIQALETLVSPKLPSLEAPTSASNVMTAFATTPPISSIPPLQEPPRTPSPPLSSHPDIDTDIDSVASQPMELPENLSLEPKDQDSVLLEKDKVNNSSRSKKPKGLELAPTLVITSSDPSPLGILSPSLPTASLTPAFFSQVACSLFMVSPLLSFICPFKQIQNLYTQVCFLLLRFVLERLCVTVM
Summary of the method: as §1

ETV2 = biological target: T10, ETV2 (Homo sapiens, UniProt O00321 1-342); details: protein: recombinant; tags: N-terminal GST; dsDNA, one strand shown
T10 sequence: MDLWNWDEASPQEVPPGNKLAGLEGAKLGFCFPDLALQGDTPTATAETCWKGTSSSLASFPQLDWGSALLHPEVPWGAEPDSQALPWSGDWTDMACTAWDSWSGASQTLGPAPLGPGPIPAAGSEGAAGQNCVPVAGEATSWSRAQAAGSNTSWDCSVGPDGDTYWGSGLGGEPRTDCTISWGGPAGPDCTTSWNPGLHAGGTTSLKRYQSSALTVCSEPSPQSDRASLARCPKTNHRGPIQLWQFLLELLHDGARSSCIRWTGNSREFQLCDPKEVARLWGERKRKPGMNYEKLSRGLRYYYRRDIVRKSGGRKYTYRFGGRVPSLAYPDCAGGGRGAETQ
Summary of the method: as §1

ETV3 = biological target: T11, ETV3 (Homo sapiens, UniProt P41162-2 1-143); details: protein: recombinant; tags: N-terminal GST; dsDNA, one strand shown
T11 sequence: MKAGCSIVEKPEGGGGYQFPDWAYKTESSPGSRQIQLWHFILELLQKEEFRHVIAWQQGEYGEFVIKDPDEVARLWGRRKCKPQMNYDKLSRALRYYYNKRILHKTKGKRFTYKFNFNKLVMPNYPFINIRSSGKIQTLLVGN
Summary of the method: as §1

Chain of CRX (O43186 whole entry): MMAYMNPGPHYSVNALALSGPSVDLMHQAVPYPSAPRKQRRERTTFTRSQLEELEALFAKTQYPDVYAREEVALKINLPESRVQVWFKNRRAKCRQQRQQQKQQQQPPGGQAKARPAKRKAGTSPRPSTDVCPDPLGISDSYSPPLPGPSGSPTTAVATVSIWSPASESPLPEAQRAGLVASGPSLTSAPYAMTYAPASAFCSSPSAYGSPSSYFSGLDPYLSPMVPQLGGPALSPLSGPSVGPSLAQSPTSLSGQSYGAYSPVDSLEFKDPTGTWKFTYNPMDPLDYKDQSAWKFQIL
Chain of HSF1 (Q00613 whole entry, the tested form may be a part): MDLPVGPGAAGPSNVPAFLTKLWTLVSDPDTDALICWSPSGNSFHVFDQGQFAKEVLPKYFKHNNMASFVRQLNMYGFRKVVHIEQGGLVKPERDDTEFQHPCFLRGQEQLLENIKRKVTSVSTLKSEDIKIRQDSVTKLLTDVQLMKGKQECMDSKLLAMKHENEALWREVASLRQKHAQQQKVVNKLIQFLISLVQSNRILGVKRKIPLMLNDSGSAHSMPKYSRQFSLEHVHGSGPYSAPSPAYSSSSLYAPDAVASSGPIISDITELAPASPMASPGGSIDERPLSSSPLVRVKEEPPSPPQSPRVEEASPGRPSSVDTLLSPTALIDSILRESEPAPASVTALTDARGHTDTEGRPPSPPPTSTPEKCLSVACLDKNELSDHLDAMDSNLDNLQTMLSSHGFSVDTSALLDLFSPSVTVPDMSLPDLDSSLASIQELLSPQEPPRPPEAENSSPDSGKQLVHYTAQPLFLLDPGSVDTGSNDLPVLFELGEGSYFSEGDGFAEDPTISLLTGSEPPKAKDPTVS
Chain of ELF1 (P32519 whole entry): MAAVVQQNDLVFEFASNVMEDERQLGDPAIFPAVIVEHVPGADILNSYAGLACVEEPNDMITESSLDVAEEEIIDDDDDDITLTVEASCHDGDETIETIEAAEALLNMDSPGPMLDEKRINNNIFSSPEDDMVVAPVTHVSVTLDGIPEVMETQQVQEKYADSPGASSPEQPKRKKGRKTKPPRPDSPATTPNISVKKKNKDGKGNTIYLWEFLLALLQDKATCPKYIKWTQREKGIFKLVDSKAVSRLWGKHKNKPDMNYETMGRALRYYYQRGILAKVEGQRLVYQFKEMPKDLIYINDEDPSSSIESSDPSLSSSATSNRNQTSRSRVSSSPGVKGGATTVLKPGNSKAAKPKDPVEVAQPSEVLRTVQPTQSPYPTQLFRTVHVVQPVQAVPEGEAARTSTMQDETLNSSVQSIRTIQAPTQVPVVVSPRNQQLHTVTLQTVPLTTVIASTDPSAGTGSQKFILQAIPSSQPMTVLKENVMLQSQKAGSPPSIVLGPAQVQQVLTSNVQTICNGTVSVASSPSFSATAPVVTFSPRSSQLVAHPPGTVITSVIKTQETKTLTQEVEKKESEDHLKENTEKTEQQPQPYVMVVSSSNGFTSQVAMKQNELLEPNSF
Chain of SPIB (Q01892 whole entry): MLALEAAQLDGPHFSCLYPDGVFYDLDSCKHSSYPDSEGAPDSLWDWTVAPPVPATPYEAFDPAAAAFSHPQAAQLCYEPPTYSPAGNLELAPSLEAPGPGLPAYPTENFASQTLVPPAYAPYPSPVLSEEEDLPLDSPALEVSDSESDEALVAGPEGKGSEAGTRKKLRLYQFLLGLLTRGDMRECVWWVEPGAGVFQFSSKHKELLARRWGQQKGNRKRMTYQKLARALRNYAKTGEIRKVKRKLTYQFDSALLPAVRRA
Chain of ELF4 (Q99607 whole entry): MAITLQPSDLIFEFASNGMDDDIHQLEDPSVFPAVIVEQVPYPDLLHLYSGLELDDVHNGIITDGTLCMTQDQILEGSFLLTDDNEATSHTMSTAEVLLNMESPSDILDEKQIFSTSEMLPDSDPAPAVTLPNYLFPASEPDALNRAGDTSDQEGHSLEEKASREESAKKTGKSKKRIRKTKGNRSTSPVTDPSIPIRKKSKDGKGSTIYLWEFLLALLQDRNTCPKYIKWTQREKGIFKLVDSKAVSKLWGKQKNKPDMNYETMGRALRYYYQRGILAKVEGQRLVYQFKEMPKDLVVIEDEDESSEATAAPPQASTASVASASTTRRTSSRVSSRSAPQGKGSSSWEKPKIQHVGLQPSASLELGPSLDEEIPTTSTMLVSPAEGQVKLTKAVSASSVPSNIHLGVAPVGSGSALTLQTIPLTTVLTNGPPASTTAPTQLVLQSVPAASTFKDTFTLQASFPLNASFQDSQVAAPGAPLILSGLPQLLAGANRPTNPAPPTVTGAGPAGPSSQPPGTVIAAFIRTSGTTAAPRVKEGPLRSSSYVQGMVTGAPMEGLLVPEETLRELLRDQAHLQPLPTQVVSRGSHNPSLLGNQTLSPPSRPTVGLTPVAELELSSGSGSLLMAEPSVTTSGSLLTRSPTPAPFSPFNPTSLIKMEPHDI
Chain of ETV1 (P50549 whole entry): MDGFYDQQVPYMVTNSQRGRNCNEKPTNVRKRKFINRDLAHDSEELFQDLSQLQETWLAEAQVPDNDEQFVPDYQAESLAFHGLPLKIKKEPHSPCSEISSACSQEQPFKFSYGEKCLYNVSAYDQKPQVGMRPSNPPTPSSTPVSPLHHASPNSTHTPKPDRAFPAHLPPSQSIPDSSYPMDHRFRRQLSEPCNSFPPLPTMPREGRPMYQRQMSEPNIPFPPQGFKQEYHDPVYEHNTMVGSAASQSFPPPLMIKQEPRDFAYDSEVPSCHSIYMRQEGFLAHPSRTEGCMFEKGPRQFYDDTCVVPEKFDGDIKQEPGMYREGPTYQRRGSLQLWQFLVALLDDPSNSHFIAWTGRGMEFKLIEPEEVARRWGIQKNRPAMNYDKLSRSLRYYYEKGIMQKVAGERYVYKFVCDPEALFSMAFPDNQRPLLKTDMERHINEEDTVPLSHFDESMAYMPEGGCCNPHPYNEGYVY

TAAGAG
binding signal (HSF1): 1.19 fold enrichment (6-mer frequency, TF over GST control)
binding signal (CRX): 1.46 fold enrichment (6-mer frequency, TF over GST control)

AGGATT
binding signal (HSF1): 1.78 fold enrichment (6-mer frequency, TF over GST control)
binding signal (CRX): 2.82 fold enrichment (6-mer frequency, TF over GST control)
binding signal (ETV3L): 1.03 fold enrichment (6-mer frequency, TF over GST control)
binding signal (SPDEF): 1.04 fold enrichment (6-mer frequency, TF over GST control)

TCCAGA
binding signal (HSF1): 3.36 fold enrichment (6-mer frequency, TF over GST control)
binding signal (CRX): 1.5 fold enrichment (6-mer frequency, TF over GST control)

CAAAGA
binding signal (ELF1): 1.01 fold enrichment (6-mer frequency, TF over GST control)
binding signal (ELK3): 1.03 fold enrichment (6-mer frequency, TF over GST control)
binding signal (HSF1): 1.1 fold enrichment (6-mer frequency, TF over GST control)
binding signal (CRX): 1.05 fold enrichment (6-mer frequency, TF over GST control)
binding signal (ETV1): 1.02 fold enrichment (6-mer frequency, TF over GST control)

TGCGAG
binding signal (SPIB): 1.03 fold enrichment (6-mer frequency, TF over GST control)
binding signal (HSF1): 1.15 fold enrichment (6-mer frequency, TF over GST control)

CTAGGG
binding signal (SPIC): 1.07 fold enrichment (6-mer frequency, TF over GST control)

CTGGGG
binding signal (SPIC): 1 fold enrichment (6-mer frequency, TF over GST control)

CAATCG
binding signal (SPIC): 1.03 fold enrichment (6-mer frequency, TF over GST control)

ACGCGC
binding signal (ELK1): 1.12 fold enrichment (6-mer frequency, TF over GST control)
binding signal (GABPA): 1.07 fold enrichment (6-mer frequency, TF over GST control)
binding signal (ELF1): 1.05 fold enrichment (6-mer frequency, TF over GST control)
binding signal (EHF): 1.07 fold enrichment (6-mer frequency, TF over GST control)
binding signal (ELK3): 1.04 fold enrichment (6-mer frequency, TF over GST control)
binding signal (FEV): 1.04 fold enrichment (6-mer frequency, TF over GST control)
binding signal (SPIC): 1.05 fold enrichment (6-mer frequency, TF over GST control)
binding signal (ELF4): 1.06 fold enrichment (6-mer frequency, TF over GST control)
binding signal (ELK4): 1.02 fold enrichment (6-mer frequency, TF over GST control)
binding signal (ETV2): 1.08 fold enrichment (6-mer frequency, TF over GST control)
binding signal (ETV3L): 1.09 fold enrichment (6-mer frequency, TF over GST control)
binding signal (SPDEF): 1.06 fold enrichment (6-mer frequency, TF over GST control)
binding signal (ETV3): 1.09 fold enrichment (6-mer frequency, TF over GST control)
